Reference: the antibiotic and cytotoxicity screens of Wong et al. (2023)
Screen size: about 39,000 compounds; about 3,300 (8.5%) were called active. The list comes from a sample in which actives are over-represented; it also holds similar structures and randomly drawn compounds.

The compounds below were run on HepG2 (assay: cytotoxicity call (relative viability < 0.9)). Conditions: 10 µM.

Question: With `C[C@H]1CCCCO[C@H](CN(C)Cc2ccc(Cl)c(Cl)c2)[C@@H](C)CN([C@@H](C)CO)C(=O)c2cc(NS(=O)(=O)c3ccccc3)ccc2O1` as the compound, how does the cytotoxicity call read?
Answer: active

Question: For `C[C@@H]1CN([C@H](C)CO)C(=O)c2cccc(NC(=O)NC3CCCCC3)c2O[C@@H]1CN(C)S(C)(=O)=O`, which cytotoxicity call is on record?
Answer: inactive

Question: For `CCOC(=O)N[C@@H]1CC(=O)N(C2CC2)C1`, which cytotoxicity call is on record?
Answer: inactive

Question: How did the cytotoxicity call turn out when `COc1cc2c(cc1OC)-c1c(oc3cc4c(cc3c1=O)CCO4)CO2` was run?
Answer: inactive

Question: How did the cytotoxicity call turn out when `O=C(C[C@H]1CC[C@@H]2[C@H](COC[C@@H](O)CN2C(=O)C2CC2)O1)NCc1ccncc1` was run?
Answer: inactive

Question: Which cytotoxicity call does the source give for `O=C(/C=C/c1cc2c(cc1Br)OCCO2)c1c(-c2ccccc2)c2cc(Cl)ccc2[nH]c1=O` here?
Answer: active

Question: How did the cytotoxicity call turn out when `C[C@H]1CN([C@@H](C)CO)S(=O)(=O)c2ccc(C#Cc3ccc(F)cc3)cc2O[C@H]1CN(C)C(=O)CN(C)C` was run?
Answer: inactive

Question: Which cytotoxicity call does the source give for `O=c1cc(Cl)[nH]c(=O)[nH]1` here?
Answer: inactive

Question: How did the cytotoxicity call turn out when `COc1cc2c(cc1OC)C1C(=O)c3c(O)cc4c(c3OC1CO2)C=CC(C)(C)O4` (stereo not drawn) [alpha-TOXICAROL (dl) ] was run?
Answer: active

Question: With `C[C@@H]1CN([C@@H](C)CO)C(=O)c2cc(C#CC3CC3)cnc2O[C@H]1CN(C)S(=O)(=O)c1cccc(F)c1` as the compound, how does the cytotoxicity call read?
Answer: inactive

Question: Which cytotoxicity call does the source give for `C[C@@H]1CN([C@@H](C)CO)C(=O)c2cc(NC(=O)Nc3ccc(C(F)(F)F)cc3)ccc2O[C@@H](C)CCCCO[C@H]1CN(C)C` here?
Answer: inactive

Question: Which cytotoxicity call does the source give for `C[C@@H]1CCCCO[C@@H](CN(C)C(=O)CCCN(C)C)[C@@H](C)CN([C@@H](C)CO)C(=O)c2cc(N(C)C)ccc2O1` here?
Answer: inactive

Question: With `C[C@@H]1CN([C@@H](C)CO)C(=O)Cc2cc(NC(=O)c3ccncc3)ccc2O[C@H]1CN(C)S(=O)(=O)c1ccc(F)cc1` as the compound, how does the cytotoxicity call read?
Answer: inactive

Question: Which cytotoxicity call does the source give for `C[C@@H]1CCCCO[C@H](CN(C)CC2CCCCC2)[C@H](C)CN([C@@H](C)CO)C(=O)c2cc(NS(=O)(=O)c3ccc(Cl)cc3)ccc2O1` here?
Answer: active

Question: With `N[C@@H](CC(=O)Nc1ccc(Cl)cc1)C(=O)O` as the compound, how does the cytotoxicity call read?
Answer: inactive

Question: Which cytotoxicity call does the source give for `C[C@H]1CN([C@@H](C)CO)C(=O)c2cc(NS(=O)(=O)c3ccccc3)ccc2O[C@H]1CN(C)Cc1ccc(-c2ccccc2)cc1` here?
Answer: inactive

Question: With `COc1ccc2c3c(n(c2c1)C)[C@H](CO)N(C[C@]13CCN(CC1)C(=O)Nc1ccc(cc1F)F)C(=O)Nc1ccc(cc1)F` as the compound, how does the cytotoxicity call read?
Answer: inactive

Question: How did the cytotoxicity call turn out when `C[C@H]1CCCCO[C@@H](CN(C)Cc2ccccc2)[C@@H](C)CN([C@@H](C)CO)C(=O)c2cc(NC(=O)Cc3ccccc3)ccc2O1` was run?
Answer: inactive

Question: `C[C@@H]1CN([C@@H](C)CO)C(=O)c2cc(C#CCN(C)C)cnc2O[C@H]1CN(C)C(=O)c1ccc2c(c1)OCO2` was tested. Which cytotoxicity call did it give?
Answer: inactive

Question: With `Cc1ccc(S(=O)(=O)Nc2ccc3c(c2)C(=O)N([C@@H](C)CO)C[C@@H](C)[C@H](CN(C)S(=O)(=O)c2ccc(F)cc2)OCCCC[C@@H](C)O3)cc1` as the compound, how does the cytotoxicity call read?
Answer: inactive

Question: How did the cytotoxicity call turn out when `Nc1ccc(O)cc1` was run?
Answer: active

Question: Which cytotoxicity call does the source give for `C[C@@H]1CN([C@@H](C)CO)C(=O)c2cccc(NC(=O)c3cnccn3)c2O[C@@H]1CN(C)S(=O)(=O)c1cccs1` here?
Answer: inactive

Question: For `C[C@@H]1CN([C@@H](C)CO)C(=O)c2cc(NS(=O)(=O)c3ccccc3)ccc2O[C@@H]1CN(C)S(C)(=O)=O`, which cytotoxicity call is on record?
Answer: inactive

Question: For `Cc1noc(C)c1S(=O)(=O)N(C)C[C@@H]1OCc2cn(nn2)CCCC(=O)N([C@@H](C)CO)C[C@H]1C`, which cytotoxicity call is on record?
Answer: inactive

Question: Which cytotoxicity call does the source give for `CC(C)NC(=O)N(C)C[C@@H]1Oc2ccc(NS(=O)(=O)c3ccccc3)cc2C(=O)N([C@@H](C)CO)C[C@H]1C` here?
Answer: inactive

Question: For `C[C@@H]1CCCCO[C@H](CN(C)Cc2ccc3c(c2)OCO3)[C@@H](C)CN([C@H](C)CO)C(=O)c2cc(NC(=O)Nc3ccc(C(F)(F)F)cc3)ccc2O1`, which cytotoxicity call is on record?
Answer: active

Question: How did the cytotoxicity call turn out when `COc1ccc(NC(=O)N(C)C[C@H]2OCCCC[C@@H](C)Oc3ccc(NC(=O)Nc4ccccc4)cc3C(=O)N([C@H](C)CO)C[C@@H]2C)cc1` was run?
Answer: active

Question: How did the cytotoxicity call turn out when `C[C@H](CO)N1C[C@H](C)[C@@H](CN(C)CC2CC2)OCCCC[C@H](C)Oc2ccc(NC(=O)Nc3ccc(C(F)(F)F)cc3)cc2C1=O` was run?
Answer: inactive

Question: How did the cytotoxicity call turn out when `CN(C)CCN(Cc1ccc(Cl)cc1)c1ccccn1.Cl` was run?
Answer: inactive

Question: For `C[C@H]1CN([C@@H](C)CO)C(=O)c2cc(NC(=O)NC3CCCCC3)ccc2O[C@@H]1CN(C)S(=O)(=O)c1cn(C)cn1`, which cytotoxicity call is on record?
Answer: inactive

Question: How did the cytotoxicity call turn out when `Cc1noc(C)c1S(=O)(=O)Nc1cccc2c1O[C@H](CN(C)S(C)(=O)=O)[C@H](C)CN([C@@H](C)CO)C2=O` was run?
Answer: inactive

Question: How did the cytotoxicity call turn out when `CC(=O)OC[C@@H](OC(C)=O)[C@H](OC(C)=O)[C@H](OC(C)=O)[C@H](OC(C)=O)[C@@H](COC(C)=O)OC(C)=O` was run?
Answer: inactive

Question: `COc1ccc(NC(=O)Nc2ccc3c(c2)C(=O)N([C@@H](C)CO)C[C@@H](C)[C@@H](CN(C)S(=O)(=O)c2ccc(OC)cc2)OCCCC[C@@H](C)O3)cc1` was tested. Which cytotoxicity call did it give?
Answer: inactive

Question: For `O=C(Nc1ccc(C(F)(F)F)cc1)Nc1ccc2c(c1)[C@@H]1C[C@H](CC(=O)N3CCc4ccccc4C3)O[C@@H](CO)[C@@H]1O2`, which cytotoxicity call is on record?
Answer: inactive

Question: How did the cytotoxicity call turn out when `CO[C@H](C(=O)[C@@H](O)[C@@H](C)O)[C@@H]1Cc2cc3cc(O[C@H]4C[C@@H](O[C@H]5C[C@@H](O)[C@H](O)[C@@H](C)O5)[C@@H](O)[C@@H](C)O4)c(C)c(O)c3c(O)c2C(=O)[C@H]1O[C@H]1C[C@@H](O[C@H]2C[C@@H](O[C@H]3C[C@](C)(O)[C@H](O)[C@@H](C)O3)[C@H](O)[C@@H](C)O2)[C@H](O)[C@@H](C)O1` was run?
Answer: active

Question: For `Cc1noc(C)c1S(=O)(=O)Nc1ccc2c(c1)C(=O)N([C@@H](C)CO)C[C@H](C)[C@H](CN(C)Cc1ccc(-c3ccccc3)cc1)O2`, which cytotoxicity call is on record?
Answer: inactive

Question: For `COc1ccc(NC(=O)Nc2ccc3c(c2)C(=O)N([C@H](C)CO)C[C@@H](C)[C@H](CN(C)C(=O)NC2CCCCC2)OCCCC[C@H](C)O3)cc1`, which cytotoxicity call is on record?
Answer: inactive

Question: With `CC(C)NC(=O)N(C)C[C@H]1Oc2ccc(NC(=O)Cc3ccccc3)cc2CC(=O)N([C@@H](C)CO)C[C@@H]1C` as the compound, how does the cytotoxicity call read?
Answer: inactive

Question: How did the cytotoxicity call turn out when `C[C@H](CO)N1C[C@H](C)[C@H](CN(C)S(=O)(=O)c2ccc(Cl)cc2)Oc2ccc(NC(=O)Nc3ccc(C(F)(F)F)cc3)cc2C1=O` was run?
Answer: active

Question: Which cytotoxicity call does the source give for `C[C@@H]1CN([C@@H](C)CO)C(=O)c2cc(NC(=O)Nc3ccccc3)ccc2O[C@@H](C)CCCCO[C@H]1CN(C)Cc1ccc(C(F)(F)F)cc1` here?
Answer: inactive

Question: How did the cytotoxicity call turn out when `Cc1ccc2nc(-c3ccc(NC(=O)C4CCC4)cc3)sc2c1` was run?
Answer: inactive

Question: `Cc1ccc(S(=O)(=O)Nc2ccc3c(c2)C(=O)N([C@@H](C)CO)C[C@@H](C)[C@H](CN(C)Cc2ccc4c(c2)OCO4)OCCCC[C@H](C)O3)cc1` was tested. Which cytotoxicity call did it give?
Answer: inactive

Question: For `C[C@@H]1CN([C@H](C)CO)C(=O)c2cc(NS(C)(=O)=O)ccc2O[C@H]1CN(C)Cc1ccc(C(=O)Nc2ccccc2N)cc1`, which cytotoxicity call is on record?
Answer: inactive

Question: Which cytotoxicity call does the source give for `Cc1ccccc1S(=O)(=O)N1C[C@H](O)COC[C@H]2O[C@@H](CC(=O)NCCc3ccccc3)CC[C@@H]21` here?
Answer: inactive

Question: How did the cytotoxicity call turn out when `C=CCN([C@@H](Cc1ccccc1)[C@@H](O)c1cn(CCCNC(=O)C(=O)NC)nn1)S(=O)(=O)c1ccccc1[N+](=O)[O-]` was run?
Answer: inactive

Question: `COC[C@H](C)N1C[C@H](C)[C@@H](CN(C)Cc2ccc(Oc3ccccc3)cc2)Oc2c(NC(=O)c3ccncc3)cccc2C1=O` was tested. Which cytotoxicity call did it give?
Answer: active

Question: `CC(C)(C)[S@](=O)N1Cc2cc(C(=O)N3CCc4ccccc4C3)nc(-c3cccc(-c4cncnc4)c3)c2[C@@H]1CCO` was tested. Which cytotoxicity call did it give?
Answer: inactive

Question: `Cc1cc([N+](=O)[O-])nn1CC(=O)NC(C)C` was tested. Which cytotoxicity call did it give?
Answer: inactive

Question: Which cytotoxicity call does the source give for `C[C@@H]1CN([C@@H](C)CO)C(=O)c2cc(C3=CCCC3)cnc2O[C@@H]1CN(C)C(=O)Nc1ccc(C(F)(F)F)cc1` here?
Answer: inactive

Question: `C[C@@H]1CN([C@H](C)CO)C(=O)c2cc(NC(=O)NC3CCCCC3)ccc2O[C@@H]1CN(C)S(C)(=O)=O` was tested. Which cytotoxicity call did it give?
Answer: inactive

Question: With `Cc1ccc(S(=O)(=O)Nc2ccc3c(c2)CC(=O)N([C@@H](C)CO)C[C@H](C)[C@@H](CN(C)S(=O)(=O)c2cccs2)O3)cc1` as the compound, how does the cytotoxicity call read?
Answer: inactive

Question: How did the cytotoxicity call turn out when `C[C@@H]1CCCCO[C@H](CN(C)Cc2ccccc2)[C@@H](C)CN([C@@H](C)CO)C(=O)c2cc(NS(=O)(=O)c3cccs3)ccc2O1` was run?
Answer: inactive

Question: With `C[C@@H]1CN([C@H](C)CO)C(=O)Cc2cc(NC(=O)CCCN(C)C)ccc2O[C@H]1CN(C)Cc1ccc(Oc2ccccc2)cc1` as the compound, how does the cytotoxicity call read?
Answer: active

Question: `COc1cc2ncnc(Oc3cccc(NC(=O)Nc4cc(C(C)(C)C(F)(F)F)on4)c3)c2cc1OC` was tested. Which cytotoxicity call did it give?
Answer: inactive

Question: With `Cc1noc(C)c1S(=O)(=O)Nc1ccc2c(c1)CC(=O)N([C@H](C)CO)C[C@@H](C)[C@@H](CN(C)CC1CC1)O2` as the compound, how does the cytotoxicity call read?
Answer: inactive

Question: For `C[C@H]1CN([C@@H](C)CO)C(=O)c2cc(NC(=O)NC3CCCCC3)ccc2O[C@@H]1CN(C)Cc1ccc(-c2ccccc2)cc1`, which cytotoxicity call is on record?
Answer: active

Question: For `COc1ccc(CN(C)C[C@H]2OCCCC[C@@H](C)Oc3ccc(NS(=O)(=O)c4ccc(OC)cc4)cc3C(=O)N([C@H](C)CO)C[C@@H]2C)cc1`, which cytotoxicity call is on record?
Answer: inactive

Question: With `C[C@@H]1CN([C@@H](C)CO)C(=O)c2cc(NS(=O)(=O)c3ccc(Cl)cc3)ccc2O[C@@H](C)CCCCO[C@H]1CN(C)Cc1ccccc1` as the compound, how does the cytotoxicity call read?
Answer: inactive

Question: Which cytotoxicity call does the source give for `C[C@@H]1CN([C@@H](C)CO)C(=O)c2cc(NC(=O)NC3CCCCC3)ccc2O[C@@H](C)CCCCO[C@H]1CN(C)Cc1ccc(Cl)c(Cl)c1` here?
Answer: active

Question: How did the cytotoxicity call turn out when `C[C@@H]1CCCCO[C@H](CN(C)Cc2ccc(C(F)(F)F)cc2)[C@H](C)CN([C@H](C)CO)C(=O)c2cc(NS(=O)(=O)c3ccc(Cl)cc3)ccc2O1` was run?
Answer: active

Question: `O=C(C[C@@H]1C=C[C@@H](NS(=O)(=O)c2ccccc2)[C@H](CO)O1)NCc1ccncn1` was tested. Which cytotoxicity call did it give?
Answer: inactive

Question: How did the cytotoxicity call turn out when `COc1ccc(S(=O)(=O)N(C)C[C@H]2Oc3c(NS(=O)(=O)c4ccc(C)cc4)cccc3C(=O)N([C@@H](C)CO)C[C@@H]2C)cc1` was run?
Answer: inactive

Question: `C[C@H]1CN([C@@H](C)CO)C(=O)c2cc(C3=CCCCC3)cnc2O[C@@H]1CN(C)C(=O)CN1CCOCC1` was tested. Which cytotoxicity call did it give?
Answer: inactive

Question: `COc1ccc2c(c1)OC1c3ccc(OC)cc3OCC21` (stereo not drawn) was tested. Which cytotoxicity call did it give?
Answer: inactive

Question: Which cytotoxicity call does the source give for `Cc1ccc(C(=O)Nc2cccc(C(F)(F)F)c2)cc1Nc1nc(-c2cccnc2)nc2c1cnn2C` here?
Answer: active

Question: With `O=C(C[C@H]1CC[C@H]2[C@@H](COC[C@H](O)CN2Cc2ccccc2F)O1)N[C@H]1CCN(Cc2ccccc2)C1` as the compound, how does the cytotoxicity call read?
Answer: inactive

Question: For `Cc1noc(C)c1S(=O)(=O)Nc1cccc2c1O[C@H](CN(C)Cc1ccc(-c3ccccc3)cc1)[C@H](C)CN([C@@H](C)CO)C2=O`, which cytotoxicity call is on record?
Answer: inactive

Question: How did the cytotoxicity call turn out when `CN(C)CC#Cc1ccc([C@@H]2[C@H](CO)N3CCCCN(C(=O)CN(C)C)C[C@@H]23)cc1` was run?
Answer: inactive
